Where “and” joins values, the source holds several entries; their conditions need not be identical. Equal values may be shown once. Unmarked numbers belong to inactive results. Records with an inconclusive call do not appear. Calls of active or inactive are those of the source. Calls come from the whole dose curve; as a rule, active = well fitted curve in the direction sought with a large enough effect; inconclusive = small, poorly fitted or top-dose-only effect, or another doubt; inactive = no such curve, though single readings can be large; an effect the other way counts as inactive or inconclusive. Non-standard residues stand in square brackets, D forms with d. Residues, ends and D or L forms follow the SMILES beside them. *: point of attachment. Sta = CC(C)C[C@H](N)[C@@H](O)CC(=O)O; Isovaleryl = CC(C)CC(=O)*

For assay [1], the target named is N-terminal Xaa-Pro-Lys N-methyltransferase 1 (Homo sapiens) (UniProt Q9BV86). Briefly: qHTS Assay for Inhibitors of N-terminal methyltransferase 1 (NTMT1): LOPAC validation of the NTMT1 SAHH-coupled ThioGlo3 Assay (AID 1347143). For activity change, negative = inhibition: % is set by controls: 0 for no effect and ±100 for the full control effect. Note: nearly all actives have a fitted effect of over 70% in size. Note: potency is the fitted concentration of half-maximal effect. An outline of the steps: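 Fluorescence read-out (excitation 340nm, emission 450nm) of SAH-derived thiol, measured via SAHH coupling and ThioGlo3, taken immediately and after a 30 min room-temperature reaction, then normalized to the background read. Enzyme: NTMT1 at 125nM; cofactor SAM 100uM in the added reagent.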
Sequence of N-terminal Xaa-Pro-Lys N-methyltransferase 1 (Homo sapiens) (Q9BV86 whole entry, looked up): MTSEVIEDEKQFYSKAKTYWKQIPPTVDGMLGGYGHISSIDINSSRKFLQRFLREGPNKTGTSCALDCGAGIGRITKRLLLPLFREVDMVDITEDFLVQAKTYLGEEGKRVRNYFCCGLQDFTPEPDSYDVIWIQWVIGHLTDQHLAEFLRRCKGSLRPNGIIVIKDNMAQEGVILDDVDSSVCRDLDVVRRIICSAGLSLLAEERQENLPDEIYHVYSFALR
A general note: qHTS replaces the single test concentration by a dilution series.

Another assay addresses Furin (Homo sapiens) (UniProt P09958). Briefly: Furin counterscreen qHTS for Zika virus inhibitors (AID 1347149).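 Note: purified recombinant full-length human furin enzyme at 5 nM; fluorescence gain from furin cutting a BOC-RVRR-AMC peptide substrate over 15 min; top concentration of the series differs between compounds; plate controls were no-inhibitor control for no effect and no-enzyme control for full effect; nearly all actives have a fitted effect of over 70% in size.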 The gist of the method: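 Fluorogenic cleavage of BOC-RVRR-AMC (2 microM final, Km ~15 µM) was monitored (ex 340, em 450 nm) at 37C after 15 min RT preincubation of 5 nM furin with compounds in HEPES pH 7.0 buffer with CaCl2 and Triton X-100. Percent inhibition was fitted to a 4-parameter Hill curve.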
In general terms: A counterscreen serves to expose hits that act by an unwanted route or on another target.

In assay [2] the test system is Zika virus NS2B-NS3 protease (unlinked). Briefly: Optimization of GU AMC qHTS for Zika virus inhibitors: Unlinked NS2B-NS3 protease assay (AID 1347151).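 For activity change, negative = inhibition: series mostly up to about 52 µM; 0% = no-inhibitor control and -100% = no-enzyme control.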 Note: nearly all actives have a fitted effect of over 80% in size. Note: potency is the fitted concentration of half-maximal effect. The gist of the method: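 Unlinked protease (25 nM final); buffer 10 mM Tris-HCl pH 8.0 + 0.01% Tween 20; AMC substrate; 15 min RT, dark; Δfluorescence normalized to no-inhibitor/no-enzyme controls; 4-parameter Hill fit.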

The test system of assay [3] is Zika virus NS2B-NS3 protease (unlinked complex). In words: Confirmatory screen GU AMC qHTS for Zika virus inhibitors (AID 1347153).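 Note: percent inhibition with 0% = no inhibitor control and 100% = no enzyme control; nearly all actives have a fitted effect of over 70% in size.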 An outline of the steps: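 Compounds were preincubated 15 min at room temperature with 25 nM noncovalent NS2B-NS3 protease at pH 8.0; AMC substrate added at 10 microM and 15-min fluorescence gain (340/450 nm) converted to percent inhibition, fitted 4-parameter.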

Assay [4] has the same test system. In words: Primary screen GU Rhodamine qHTS for Zika virus inhibitors: Unlinked NS2B-NS3 protease assay (AID 1347159). Note: % is set by controls: 0 for no effect and ±100 for the full control effect; nearly all actives have a fitted effect of over 60% in size. The gist of the method:
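Percent inhibition derives from the 15-min fluorescence change (ex 480, em 540 nm), normalized to no-enzyme and no-inhibitor wells. Reactions contained 25 nM NS2B-NS3 complex and 1.5 microM substrate in 10 mM Tris-HCl pH 8.0.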

The subject of assay [5] is Zika virus NS2B-NS3 protease (linked construct). In words: Primary screen NINDS Rhodamine qHTS for Zika virus inhibitors (AID 1347160). Note: % is set by controls: 0 for no effect and ±100 for the full control effect; nearly all actives have a fitted effect of over 55% in size. The gist of the method: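 In 10 mM Tris-HCl pH 8.0 containing 0.01% Tween 20, linked NS2B-NS3 protease (25 nM final) is exposed to test compounds for 15 min. Cleavage of 1.5 microM Rhodamine110 substrate is tracked by fluorescence over 15 min.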

A short description of assay [6]: Vero cells viability qHTS for Zika virus inhibitors (AID 1347167). Note: % is set by controls: 0 for no effect and ±100 for the full control effect. An outline of the steps:
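Counter-screen for cytotoxicity of hits from NS2B-NS3 protease qHTS. Overnight-attached cells (2.5 x 10^5 cells/mL, DMEM/4% FBS) were dosed in titration, incubated 24 to 48 hours, then assayed by CellTiter Glo.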

A short description of assay [7]: Tertiary RLuc qRT-PCR qHTS assay for Zika virus inhibitors (AID 1347169). For activity change, negative = inhibition: top concentration of the series differs between compounds; % is set by controls: 0 for no effect and ±100 for the full control effect. Note: nearly all actives have a fitted effect of over 55% in size. Note: potency is the fitted concentration of half-maximal effect. The gist of the method: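 Vero, 1,000 cells/well, o/n 37 C; cpd pinned in DMSO; ZIKV-RLuc Cambodian, MOI 1-2, 48-72 h 37 C; live-cell RLuc substrate, lum read at 1-1.5 h.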
Background: Quantitative PCR measures a nucleic acid by following its amplification.

Assay [8] can be described thus: qHTS to identify inhibitors of the type 1 interferon - major histocompatibility complex class I in skeletal muscle: primary screen against the NCATS LOPAC collection (AID 1347405).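 Note: lytic HiBiT luminescence reporting HLA-B protein level.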 Note: potency is the fitted concentration of half-maximal effect. The gist of the method:
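CRISPR-engineered immortalized human myoblasts (C25cl48) with HiBiT fused to endogenous HLA-B*08:01, stimulated with 4 ng/ml IFN-beta. LOPAC compounds tested as a 7-point 1:4.3 titration (top 46 uM final), 24 h at 37 C; lytic HiBiT luminescence read.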

Assay [9] in a line: qHTS for inhibitors of adenylyl cyclases using a fission yeast platform: a pilot screen against the NCATS LOPAC library (AID 1347410).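 Note: plate controls were DMSO vehicle for no effect and DPI positive control for full effect.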 The gist of the method:
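Fission yeast qHTS: CHP2027 cells (AC9-GNAS-PDE4D2, fbp1-GFP), 5x10^6 cells/mL working density, EMM + His/Lys/Ura; LOPAC at up to 57 µM final; 18 h dark, 30C; GFP by laser cytometry. DPI positive control, DMSO vehicle.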

Assay [10] has as its system Zika virus NS2B-NS3 protease. In words: Primary screen GU AMC qHTS for Zika virus inhibitors (AID 1347154).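 Note: 0% = no-inhibitor control and -100% = no-enzyme control; nearly all actives have a fitted effect of over 70% in size.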 The gist of the method:
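Unlinked Zika NS2B hydrophilic domain/NS3 protease domain noncovalent complex (25 nM final) in 10 mM Tris-HCl pH 8.0, 0.01% Tween 20, with AMC peptide substrate. Fluorescence (ex 340, em 450 nm) change over 15 min, room temperature; percent inhibition fitted to 4-parameter Hill equation.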

The target in assay [11] is Lysine-specific demethylase 5B (Homo sapiens) (UniProt Q9UGL1). Briefly: Optimization screen for KDM5B Histone Demethylases FDH coupled qHTS against the LOPAC library (AID 1347166). Note: 0% is about no effect. The gist of the method:
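KDM5BDeltaAP (200nM final) preincubated 10 min with compound, then 12.5uM H3K4Me3, 25uM a-ketoglutarate, ascorbate, Fe(II), NAD+ and FDH added; 50mM HEPES pH 7.5, 0.01% Tween-20. NADH fluorescence (340/450 nm) change over 30 min, room temperature.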

The nature of assay [12]: qHTS to identify inhibitors of the type 1 interferon - major histocompatibility complex class I in skeletal muscle: primary screen against the NCATS Pharmaceutical Collection (AID 1347407). Note: % is set by controls: 0 for no effect and ±100 for the full control effect. The gist of the method: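 Luminescence from HiBiT-tagged endogenous HLA-B*08:01 served as the read-out of IFN-beta-induced MHC class I in CRISPR-engineered C25cl48 myoblasts. Cells received 4 ng/ml IFN-beta plus compound (high final 46 uM, […]) for 24 h.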

Assay [13] is described as follows: qHTS of pediatric cancer cell lines to identify multiple opportunities for drug repurposing: Confirmatory screen for SK-N-SH cells (AID 1347129).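 Note: cells exposed to compound for 48 h before viability read; nearly all actives have a fitted effect of over 60% in size.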 Note: potency is the fitted concentration of half-maximal effect. An outline of the steps:
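Cells (500-1,000/well) in growth media were settled 5 h at 37 degrees C, then given compounds for 48 h. Viability was read as CellTiter-Glo luminescence. Primary runs used MIPE at 11 points (0.78 nM-46 µM) and NPC at 8 points (0.59 nM-46 µM); follow-ups used 11 points.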

For assay [14], the system named is Zika virus NS2B-NS3 protease (linked construct). Briefly: Confirmatory screen NINDS AMC qHTS for Zika virus inhibitors (AID 1347152). An outline of the steps:
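Enzyme (1 nM, linked construct) was preincubated with compound for 15 minutes at room temperature in 10 mM Tris-HCl pH 8.0 with 0.01% Tween 20. Bz-Nle-Lys-Arg-Arg-AMC was then added to 10 microM, and AMC fluorescence was recorded immediately and after 15 minutes.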

Assay [15] is described as follows: Confirmatory screen NINDS Rhodamine qHTS for Zika virus inhibitors (AID 1347161).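 For activity change, negative = inhibition: purified Zika NS2B-NS3 protease with linked NS2B cofactor domain and Rhodamine110 peptide substrate; series mostly up to about 110 µM; plate controls were no-inhibitor control for no effect and no-enzyme control for full effect.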 Note: nearly all actives have a fitted effect of over 60% in size. Note: potency is the fitted concentration of half-maximal effect. The gist of the method: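 Each compound, titrated, sat 15 min with 25 nM linked protease before 1.5 microM Rhodamine110 substrate went in. Fluorescence gain over the next 15 min, in pH 8.0 Tris with Tween 20, gave Hill-fitted curves.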
Assay [16] concerns Zika virus NS2B-NS3 protease (linked). Briefly: 384 well plate NINDS AMC confirmatory qHTS for Zika virus inhibitors (AID 1347163). Note: potency is the fitted concentration of half-maximal effect; nearly all actives have a fitted effect of over 50% in size. The gist of the method: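 Linked NS2B-NS3 protease (final 5 nM, 30 nM or 60 nM) was preincubated with compounds (final up to 1 mM) for ~15 minutes. Ac-VKTGKR-AMC substrate (final 30 microM) then reacted for 25 minutes at room temperature in the dark. Fluorescence (ex 355/em 460 nm) was normalized to no-enzyme and no-inhibitor controls.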

Assay [17] relates to Zika virus NS2B-NS3 protease (linked construct). In words: 384 well plate NINDS Rhodamine confirmatory qHTS for Zika virus inhibitors (AID 1347164).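 Note: fluorescence from protease cleavage of Ac-LKRR-rhodamine 110 substrate; potency is the fitted concentration of half-maximal effect; nearly all actives have a fitted effect of over 65% in size.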 The gist of the method: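 Enzyme (final 5/30/60 nM) + cpd (DMSO), ~15 min; add Ac-LKRR-Rd 10 microM final; 25 min RT, dark; FI ex 485/em 538; normalized to no-enzyme, no-inhibitor ctrls; aprotinin intraplate ctrl.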

Sequence of Furin (Homo sapiens) (P09958 whole entry, looked up): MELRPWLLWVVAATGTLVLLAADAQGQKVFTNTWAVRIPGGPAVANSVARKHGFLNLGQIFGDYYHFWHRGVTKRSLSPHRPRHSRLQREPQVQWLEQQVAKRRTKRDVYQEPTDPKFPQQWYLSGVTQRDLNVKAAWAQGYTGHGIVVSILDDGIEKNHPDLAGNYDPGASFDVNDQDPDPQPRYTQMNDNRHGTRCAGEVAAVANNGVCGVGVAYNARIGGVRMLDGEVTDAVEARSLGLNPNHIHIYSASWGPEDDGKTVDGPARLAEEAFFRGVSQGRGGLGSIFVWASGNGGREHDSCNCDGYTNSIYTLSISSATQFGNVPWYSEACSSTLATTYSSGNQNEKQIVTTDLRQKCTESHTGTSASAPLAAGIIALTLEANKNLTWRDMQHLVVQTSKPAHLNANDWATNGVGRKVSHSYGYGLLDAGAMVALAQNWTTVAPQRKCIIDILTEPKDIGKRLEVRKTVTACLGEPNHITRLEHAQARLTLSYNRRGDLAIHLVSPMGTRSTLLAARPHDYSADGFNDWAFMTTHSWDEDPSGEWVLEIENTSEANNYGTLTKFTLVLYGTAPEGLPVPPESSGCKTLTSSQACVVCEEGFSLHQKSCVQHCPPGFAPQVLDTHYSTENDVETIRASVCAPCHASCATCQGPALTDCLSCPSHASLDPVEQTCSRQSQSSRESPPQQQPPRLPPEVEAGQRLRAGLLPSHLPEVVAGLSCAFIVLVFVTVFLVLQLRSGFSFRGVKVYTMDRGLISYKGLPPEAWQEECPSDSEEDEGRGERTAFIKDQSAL
Sequence of Lysine-specific demethylase 5B (Homo sapiens) (Q9UGL1 whole entry, looked up): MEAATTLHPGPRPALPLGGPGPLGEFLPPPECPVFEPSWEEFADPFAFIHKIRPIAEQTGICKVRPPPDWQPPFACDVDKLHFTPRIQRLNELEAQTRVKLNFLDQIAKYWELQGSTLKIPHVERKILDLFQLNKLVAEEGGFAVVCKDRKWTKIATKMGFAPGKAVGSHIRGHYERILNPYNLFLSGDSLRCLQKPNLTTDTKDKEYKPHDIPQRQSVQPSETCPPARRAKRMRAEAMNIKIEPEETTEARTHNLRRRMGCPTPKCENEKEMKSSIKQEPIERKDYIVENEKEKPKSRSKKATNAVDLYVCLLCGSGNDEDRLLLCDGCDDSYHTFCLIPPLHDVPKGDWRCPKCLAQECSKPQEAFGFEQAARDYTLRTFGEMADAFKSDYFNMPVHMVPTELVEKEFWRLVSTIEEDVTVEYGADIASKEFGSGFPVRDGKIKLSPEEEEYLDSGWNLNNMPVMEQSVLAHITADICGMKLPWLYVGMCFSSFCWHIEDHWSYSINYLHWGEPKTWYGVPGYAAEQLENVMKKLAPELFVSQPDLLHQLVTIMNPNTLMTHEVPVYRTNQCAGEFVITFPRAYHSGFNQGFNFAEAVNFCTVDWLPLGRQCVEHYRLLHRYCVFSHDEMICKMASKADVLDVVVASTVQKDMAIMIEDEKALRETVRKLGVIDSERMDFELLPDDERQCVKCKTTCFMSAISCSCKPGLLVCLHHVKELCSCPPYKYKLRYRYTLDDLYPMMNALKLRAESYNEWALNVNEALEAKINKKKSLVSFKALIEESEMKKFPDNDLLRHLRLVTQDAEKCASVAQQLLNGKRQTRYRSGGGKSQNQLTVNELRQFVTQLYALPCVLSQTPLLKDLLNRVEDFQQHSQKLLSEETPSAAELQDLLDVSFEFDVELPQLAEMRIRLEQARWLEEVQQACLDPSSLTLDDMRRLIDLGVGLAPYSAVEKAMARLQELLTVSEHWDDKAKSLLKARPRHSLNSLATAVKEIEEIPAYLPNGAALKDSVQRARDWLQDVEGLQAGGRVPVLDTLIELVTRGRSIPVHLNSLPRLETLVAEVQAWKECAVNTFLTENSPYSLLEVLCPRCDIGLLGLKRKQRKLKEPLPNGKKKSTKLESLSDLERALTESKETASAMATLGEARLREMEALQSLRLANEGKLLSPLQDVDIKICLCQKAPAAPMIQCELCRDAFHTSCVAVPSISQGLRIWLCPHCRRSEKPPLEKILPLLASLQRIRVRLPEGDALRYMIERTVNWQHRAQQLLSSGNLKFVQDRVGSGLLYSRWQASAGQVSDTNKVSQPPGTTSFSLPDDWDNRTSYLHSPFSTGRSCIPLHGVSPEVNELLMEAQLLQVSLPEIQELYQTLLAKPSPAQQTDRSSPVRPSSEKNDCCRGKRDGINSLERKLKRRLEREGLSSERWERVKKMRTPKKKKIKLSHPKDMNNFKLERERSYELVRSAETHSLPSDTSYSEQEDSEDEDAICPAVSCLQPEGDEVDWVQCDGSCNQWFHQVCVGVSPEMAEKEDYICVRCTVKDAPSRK

As for `CN(C)C(=O)[C@H](O)[C@H](Cc1ccccc1)NC(=O)c1cc2cc(Cl)ccc2[nH]1`, the Potency result (in [1]; with Furin (Homo sapiens); in [3]; in assay [4]; in assay [5]; in assay [6]) was “inactive” in each case. Moreover, the Potency result in [7] and in assay [8] was “inactive” each time. Besides, the Potency in assay [2] is 26.7 µM (active). For the same molecule, the result in assay [9] was inactive.
Take `CC1(C)NC(=O)N(c2ccc([N+](=O)[O-])c(C(F)(F)F)c2)C1=O`: the Potency entry in assay [1], in assay [2], in assay [10], in [8] and in assay [12] was “inactive” in each case. Also, the result in assay [11] and in [9] was inactive.
For `CC(C)CC(=O)N[C@H](C(=O)N[C@H](C(=O)N[C@@H](CC(C)C)[C@@H](O)CC(=O)N[C@@H](C)C(=O)N[C@@H](CC(C)C)[C@@H](O)CC(=O)O)C(C)C)C(C)C` (Isovaleryl-VV[Sta]A[Sta]-OH), the Potency entry in assay [13], in assay [10] and in [12] was “inactive” in each case.
Take `Nc1ccn([C@@H]2O[C@H](CO)[C@@H](O)C2O)c(=O)n1` (some centres not stated): the Potency result in [13] and in assay [10] was “inactive” each time. Further, the outcome in assay [11] was inactive.
Consider `CCc1nc(N)nc(N)c1-c1ccc(Cl)cc1`, for which the Potency entry (in [13]; with Furin (Homo sapiens); in assay [2]; in assay [14]; in [3]; in assay [10]) was “inactive” throughout. Further, the Potency result in assay [15] and in assay [6] was “inactive” throughout. Also, the Potency in [7] is 11.7 µM (active) and 16.5 µM (active).
As for `Nc1nc(OCc2ccccc2)c2[nH]cnc2n1`, the Potency entry in [13], in assay [1], in assay [2] and in assay [10] was “inactive” in each case. In addition, the molecule was classed as inactive in assay [11] and in [9].
On to `CCN(CC)CCOc1ccc(Nc2ncc3cc(-c4c(Cl)cccc4Cl)c(=O)n(C)c3n2)cc1`, for which the Potency in [13] was 0.833 µM (active). Also, the Potency entry in assay [2] and in assay [10] was “inactive” throughout. The outcome in [9] was inactive.
On to `CN(C)c1ccc(O)c2c1C[C@H]1C[C@H]3[C@H](N(C)C)C(=O)C(C(N)=O)=C(O)[C@@]3(O)C(=O)C1=C2O`, for which the Potency in assay [13] was 11.8 µM (active); in [15], 44.1 µM (active) and 35 µM (active); in assay [16], 141 µM (active); in assay [17] it was 89.1 µM (active). Moreover, the Potency result (with Furin (Homo sapiens); in assay [14]; in [3]; in assay [6]; in [12]) was “inactive” throughout.
On to `CCN(CCO)CCCC(C)Nc1ccnc2cc(Cl)ccc12` (configuration not stated), for which the Potency result in assay [13] and in assay [10] was “inactive” in each case. Also, the activity change, negative = inhibition in assay [4] was 15.4% [at 11.5 µM]; in assay [5] it was -6.84% [at 4.91 µM]; in [12] it was -5.56% [at 3.83 µM].
Take `Cc1cc(C2CCCCC2)n(O)c(=O)c1`: the Potency in [13] was 2.35 µM (active). Moreover, the Potency result in assay [10] and in assay [12] was “inactive” each time.
On to `CC(C)c1ccc2c(c1)c(SC(C)(C)C)c(CC(C)(C)C(=O)O)n2Cc1ccc(Cl)cc1`, for which the Potency entry in assay [1] and in assay [10] was “inactive” in each case. The Potency in assay [2] was 1.34 µM (active); in assay [15] it was 1.56 µM (active); in assay [16], 14.1 µM (active); in assay [17], 14.1 µM (active). Besides, the call in assay [11] and in [9] was inactive.
Regarding `O=Nc1c(-c2c(O)[nH]c3cc(Br)ccc23)[nH]c2ccccc12`, the figures for the Potency in [1] and in assay [8] were 14.1 µM (active) and 15.8 µM (active), respectively. The molecule was called inactive in assay [11] and in assay [9].
For `Clc1ccc(C(Cn2ccnc2)OCc2ccsc2Cl)c(Cl)c1` (configuration not stated), the Potency result in assay [10] is “inactive”.

Source of the values: PubChem BioAssay (NCATS).
